# Assay outcomes (PubChem)
# aSyn 5UTR act = Activators working through SNCA 5'UTR binding (MLPCN). activity score, % (tested at 7.5 µM), hits read low. 300,000 tested, 7.1% active. alpha-synuclein 5'UTR reporter, activators screen. AID 1814; in the data active = activity score below about -60%
# A number is an active result; i = inactive. The sample as a whole holds a higher share of hits than the screen did.
SMILES,aSyn 5UTR act
O=C(NCc1ccc(F)cc1)Nc1cccc(Cl)c1,-149
COc1ccc(Cc2nc3ccc(C(=O)N4CCOCC4)cc3o2)cc1,-125
COc1ccc(CCNc2ncccc2C#N)cc1OC,-114
O=C(COc1ccccc1)Nc1cc(Cl)ccc1Cl,-91.4
O=C(Nc1ccc(Br)cn1)c1ccc(Br)s1,-198
Nc1ccc2oc(-c3cccs3)nc2c1,-89
CCOc1ccc(C2=Nc3ccccc3C(c3ccc(N4CCOCC4)cc3)=NN2)cc1,-94.5
O=C(Nc1ccc(C2CC2(Cl)Cl)cc1)c1ccccc1Br (configuration not stated),-73
COCCNC(=O)CSc1nc(-c2ccccc2)cs1,-72.5
Brc1ccc(-c2noc(CCc3ccccc3)n2)cc1,-84
CCN(CC)C(=O)c1ccc2nc3ccccc3nc2c1,i
COC(=O)c1ccc(NN=Nc2ccc(C)cc2)cc1,-173.1
COc1ccc(N/N=C(C)/C(=N/O)C(=O)Nc2ccccc2)cc1,-87
CCCNC(=O)c1cc(-c2ccc(OC)cc2)on1,-160
COc1ccc(N=Cc2c(O)[nH]c3ccccc23)cc1,-144.1
CC(C)CN=c1cc(-c2ccccc2)oc2ccc(Cl)cc12,-123
Cc1ccn2cc(-c3cnoc3C)nc2c1,-96.6
Cc1ccc(NC(=O)/C(C#N)=C/c2cccs2)c(C)c1,-169
CC(C)(C)C(=O)OCc1nc(-c2ccc3c(c2)OCCO3)cs1,-141
CCNC(=O)COC(=O)c1[nH]c(C)c(C(=O)OC)c1C,-85
O=C(Nc1ccc(Cl)cn1)Nc1ccc(Cl)cn1,-77
CCOC(=O)CSc1nc2cc(C)cc(C)c2cc1C#N,-194.6
O=C1C(=O)N(c2cccc(Cl)c2)C(c2ccccc2[N+](=O)[O-])/C1=C(\O)c1ccccc1 (configuration not stated),-87.9
Cc1ccnc(NC(=O)COc2ccc(Cl)cc2)n1,-83
CCC(C)c1ccc(NC(=O)C2CC2)cc1 (configuration not stated),-73
SMILES,aSyn 5UTR act
CCOC(=O)c1ccc(N2Cc3ccccc3C2)cc1O,-121.7
Cc1ccc(OCCSc2ncccn2)c(C)c1,-78
Cc1ccc(C(=O)Nc2cccc(C(=O)N3CCN(C)CC3)c2)cc1,-98
O=C(Nc1ccncc1)c1ccc(-c2ccccc2)cc1,-127
O=S(=O)(c1ccc(Cl)cc1)N1CCN(Cc2ccc(O)c3ncccc23)CC1,i
Cc1cc(C)n2nc(C(=O)Nc3ccc4c(c3)OCO4)nc2n1,-113
CCc1ccc(/C=N/NC(=O)c2c[nH]c3ccccc23)s1,-132
O=C(CSc1ccccc1)Nc1ccc2c(c1)OCO2,-125.0
CCOC(=O)c1sc(NC(=O)c2ccc(C)s2)cc1C,-170
Cc1ccc(C(=O)/C=C/Nc2cccc([N+](=O)[O-])c2)o1,-167.2
CC1=NN(C(N)=S)C(=O)C1N=Nc1ccc(C)c(Br)c1 (configuration not stated),-128.0
COc1ccc(Oc2nc(-c3ccccn3)nc3ccccc23)cc1,-110.2
COc1ccccc1C(=O)O/N=C(\N)c1ccc(Cl)cc1,-264
Fc1ccc(NC(=S)N/N=C/c2ccc(F)c(F)c2)cc1,-65
Cn1c(NC(=O)/C=C/c2ccccc2)cc(=O)n(C)c1=O,-253
COc1ccc2cc(C(=O)NCCc3ccccc3)[nH]c2c1,-172
Cc1ccc(O)c(/C=N/NC(=O)c2[nH]ncc2Br)c1,-113
COc1cc(/C=C2/CC/C(=C/c3ccc(O)c(OC)c3)C2=O)ccc1O,-71
COc1ccc2oc(=O)c(C(=O)Nc3cccc(C)c3)cc2c1,-128
COc1ccc(C([O-])=Nc2ccc[n+](-c3nc4ccccc4nc3NS(=O)(=O)c3ccccc3)c2)cc1,i
Cc1cc2sc3nc(=O)n(-c4ccccc4)c(=O)n3c2cc1C,-160
COC(=O)c1ccc(C(=O)NC(=S)Nc2nc3c(s2)CCCC3)cc1,-66
O=C(Nc1ccc(OC(F)(F)F)cc1)c1ccc2nccnc2c1,-112
Cc1nc2ccccc2c(=O)n1/N=C/c1cccs1,-79
COc1ccc(-c2nn(-c3ccccc3)cc2/C=N/NS(=O)(=O)c2ccccc2)cc1,-62.4
SMILES,aSyn 5UTR act
CN(C)/C=N/c1ncc(C(=O)c2ccccc2)s1,-160
COc1cccc(OCc2cc(C(=O)NC3CCOCC3)no2)c1,-139
Cc1ccc(NC(=S)Nc2ccc(OC(F)F)c(Cl)c2)cc1F,-105
COc1ccc(C2=NN(CN3C(=O)C(=O)c4ccccc43)C(c3cccc([N+](=O)[O-])c3)C2)cc1 (configuration not stated),-70.3
O=C(Nc1nnc(CCc2ccccc2)s1)c1ccco1,-87
Cc1ccc(OCCCCCCN2CCNCC2)cc1,-64.0
Cc1ccc2c(c1)sc1nc(=O)n(-c3ccccc3)c(=O)n12,-68
Cc1cc(C(=O)CSc2nnnn2-c2ccccc2)c(C)n1CC1CCCO1 (configuration not stated),-104.9
CC(CCc1ccccc1)NC(=O)C(=O)Nc1ccccc1 (configuration not stated),-149
COc1ccc(N/C(C)=C/C(=S)Nc2ccccc2)cc1,-75
